Measured values as given in article PMC7819943, “Rice protein-binding microarrays: a tool to detect cis-acting elements near promoter regions in rice”.
The full ranking holds about 39,000 sequences; the median of “fluorescence intensity (a.u.)” is about 4,300, and the highest 2% start at about 39,000. This is one part of a sample in which the highest values are shown more often than they occur.

Molecular target: T1, OsSMF1 (Oryza sativa, UniProt Q6ZLB0 1-436)
T1 sequence: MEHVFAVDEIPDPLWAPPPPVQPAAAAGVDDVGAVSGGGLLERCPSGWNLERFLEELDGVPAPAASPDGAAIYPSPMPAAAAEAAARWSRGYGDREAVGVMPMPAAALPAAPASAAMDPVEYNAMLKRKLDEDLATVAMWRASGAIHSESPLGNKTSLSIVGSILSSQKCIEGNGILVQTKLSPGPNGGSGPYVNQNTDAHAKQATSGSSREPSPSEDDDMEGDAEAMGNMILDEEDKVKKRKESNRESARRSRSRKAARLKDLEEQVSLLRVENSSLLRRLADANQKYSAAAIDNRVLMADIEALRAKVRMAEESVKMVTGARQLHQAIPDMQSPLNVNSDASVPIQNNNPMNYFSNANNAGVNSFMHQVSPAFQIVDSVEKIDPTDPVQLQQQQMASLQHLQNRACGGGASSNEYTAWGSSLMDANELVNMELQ
Assay: protein-binding microarray (RPBM); PBS, 2% BSA, 51.3 ng/ul salmon testes DNA, 50 uM zinc acetate, 200 nM TF, 25 C, 1 h; high values mean tight binding
Settings: protein: recombinant; tags: N-terminal polyhistidine and DsRed monomer fusion (pET32a); chain copies: 2; label: CyDye5-dUTP incorporated in the synthesized complementary strand; 3' TTTTT single-stranded linker to array surface; dsDNA, one strand shown
In short: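 Transcription factors were each fused at the N-terminus to a polyhistidine tag plus DsRed and expressed in E. coli BL21-CodonPlus before Ni–NTA purification. Binding to a double-stranded custom Agilent array was carried out with 200 nM protein at 25 °C for 1 h in PBS, 2% BSA, salmon testes DNA and 50 µM zinc acetate. The binding signal is per-feature fluorescence intensity, in arbitrary units, on an Axon 4000B scanner.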

Going from “TTCATGCGCCCACATGACGTAGTGAATTAGTGGACTATGTCGGAGTCACCTAGTGCAG” to “GAGTAGAGGTGGGAGGAAGCGGTGGTGTGGTGGGGTGGGGCGGAGTCACCTAGTGCAG”, the binding signal rises from 4570 fluorescence intensity (a.u.) to 8310 fluorescence intensity (a.u.).

Compared with “CATAGATGGGCTCATCAGTAATGCTCCATATCAACACGACCGGAGTCACCTAGTGCAG”, “TGCAGCGCCCTCAGCGTTTTGCGCTGCCGTGGCCATCACGCGGAGTCACCTAGTGCAG” is lower in binding signal: 35200 fluorescence intensity (a.u.) for the first, 4300 fluorescence intensity (a.u.) for the second.

First: TATGAAACCTGAAAACAACTTAACACGGGTGTCCTTCGTCCGGAGTCACCTAGTGCAG
Second: CGCCCACCTATCTTACCACTGACACATTGGCCCCACCACCCGGAGTCACCTAGTGCAG
The binding signal of the first is higher: 17500 fluorescence intensity (a.u.) for the first, 4120 fluorescence intensity (a.u.) for the second.

Compared with “CCCTCCCTCCGCCTCCGCCCATCCAATTTCTTACCCCGTTCGGAGTCACCTAGTGCAG”, “AATCCATAATTAGAGAATGTTTACTGTAGCATCACATAGGCGGAGTCACCTAGTGCAG” is higher in binding signal: 3230 fluorescence intensity (a.u.) for the first, 3290 fluorescence intensity (a.u.) for the second.

First: CCTAATTAATCCATAATTATCAAAAGTTTACTGTAGCATCCGGAGTCACCTAGTGCAG
Second: AATTAATCCATTATTAACAAATGTTTACTGTAGCATCACACGGAGTCACCTAGTGCAG
The binding signal of the first is lower: 27800 fluorescence intensity (a.u.) for the first, 51600 fluorescence intensity (a.u.) for the second.

First: GATTGTTGGTAGCTAGGTAGCTGTGGCCAAGAAAGTGAGACGGAGTCACCTAGTGCAG
Second: TAGCAGCCAATTAGTCCACTTAATCACCCATGGATCGCGACGGAGTCACCTAGTGCAG
The binding signal of the first is higher: 3810 fluorescence intensity (a.u.) for the first, 3490 fluorescence intensity (a.u.) for the second.

First: TTATTTTGGAACTGGACCTATCTAATTTCTCCTAGTCAGACGGAGTCACCTAGTGCAG
Second: ACATGATTTGTGCTCCATGACCTCTTTCTTCTATTATCTACGGAGTCACCTAGTGCAG
The binding signal of the first is lower: 3780 fluorescence intensity (a.u.) for the first, 7980 fluorescence intensity (a.u.) for the second.

Going from “TATATCTAGTTTGCTCAGACCTACTGCTATTTCTTTCTGACGGAGTCACCTAGTGCAG” to “TGTTCATAAAAGTAAATGTGCGTGCGTGATTGTATTGTATCGGAGTCACCTAGTGCAG”, the binding signal falls from 41200 fluorescence intensity (a.u.) to 12500 fluorescence intensity (a.u.).

Going from “AGAGAGCAGTGGAGTGCTGTCAGCCGTTGGATGGCCATCCCGGAGTCACCTAGTGCAG” to “ACCGACGTTTAATCCCTGAGAGCCAGCCGTTGGCTGTGTACGGAGTCACCTAGTGCAG”, the binding signal rises from 3400 fluorescence intensity (a.u.) to 65500 fluorescence intensity (a.u.).

First: GCCGCCGCCGCCGCCGCCGCCGCTGTGTGTACGACTACGACGGAGTCACCTAGTGCAG
Second: TTACTGCTACCTCCACTTCATGTTATAAGTTGTTTTACCTCGGAGTCACCTAGTGCAG
The binding signal of the first is lower: 3250 fluorescence intensity (a.u.) for the first, 3480 fluorescence intensity (a.u.) for the second.

Compared with “TCGCTGATGAAAATGATGAGCATGGTGAGGGGAAGAAGGGCGGAGTCACCTAGTGCAG”, “ATTATGTAATGCCTGTTGATGTCAGACCACTCCAAATGCTCGGAGTCACCTAGTGCAG” is lower in binding signal: 22400 fluorescence intensity (a.u.) for the first, 3480 fluorescence intensity (a.u.) for the second.

Compared with “TATGGAGTGAAATGTCAGACTCCAAATGACTTATATGATGCGGAGTCACCTAGTGCAG”, “CTTCTTCTTGTGATGCTTATATATGACTATGTATGTAGTGCGGAGTCACCTAGTGCAG” is lower in binding signal: 64100 fluorescence intensity (a.u.) for the first, 3940 fluorescence intensity (a.u.) for the second.

First: TCCAAAAGTTCTTGATGTGGCATGGTGGACATGAATTTGTCGGAGTCACCTAGTGCAG
Second: CGACCGACATATCTTCATAATTACCAAGTCATCATGCGACCGGAGTCACCTAGTGCAG
The binding signal of the first is higher: 5240 fluorescence intensity (a.u.) for the first, 4520 fluorescence intensity (a.u.) for the second.

Going from “GTTTATTCCAAGTGGTGGATGCTGATGAATTAAGTATATACGGAGTCACCTAGTGCAG” to “ATGAATGACCCTGCGACAACAAACCACATCATATCATGCGCGGAGTCACCTAGTGCAG”, the binding signal rises from 3140 fluorescence intensity (a.u.) to 3740 fluorescence intensity (a.u.).

First: ATCACTTCATTATCACATGACAGACCAACATATAATGATGCGGAGTCACCTAGTGCAG
Second: CTGAATTTGACTCTTGGATGGTGACTATGATGTCCAAGTACGGAGTCACCTAGTGCAG
The binding signal of the first is lower: 44500 fluorescence intensity (a.u.) for the first, 45100 fluorescence intensity (a.u.) for the second.

First: ATTGGGGAGAGGAGCTGGGCGAGGCGGGGCTTGGGCTCGGCGGAGTCACCTAGTGCAG
Second: TAGGGGAGCCTCGACACGACGCCGCTGGCGTGGCGCGTCCCGGAGTCACCTAGTGCAG
The binding signal of the first is lower: 3390 fluorescence intensity (a.u.) for the first, 9370 fluorescence intensity (a.u.) for the second.

Compared with “AAATAATGTGGCCGGACGGGCGGTAGGGTCCTGGCAGCAGCGGAGTCACCTAGTGCAG”, “CTCTCCTCTTTGCATGCATTCCTCCTGCCAAGAGTGCTGACGGAGTCACCTAGTGCAG” is lower in binding signal: 28000 fluorescence intensity (a.u.) for the first, 3400 fluorescence intensity (a.u.) for the second.

Going from “AAACAAAATAGCATAATCACTCACCGCGTCACACAGCGGGCGGAGTCACCTAGTGCAG” to “CCGAAGGAGTACGTGCCAAGTCGGCCCATCAGGCCCACGTCGGAGTCACCTAGTGCAG”, the binding signal rises from 3720 fluorescence intensity (a.u.) to 4010 fluorescence intensity (a.u.).

Going from “CACCAAACCCCAACCCACCTCCAGGTCATCCACCCACATCCGGAGTCACCTAGTGCAG” to “AAACCCAAGCAAACCAGCAGCTACTAAGCAAAGCACAACCCGGAGTCACCTAGTGCAG”, the binding signal rises from 3900 fluorescence intensity (a.u.) to 33900 fluorescence intensity (a.u.).

Going from “CTCTGCACAATTGCACCAACCCCAAAGCTTGGCTAAGCTCCGGAGTCACCTAGTGCAG” to “ATACGGCACCATTTACGTGTATATGTGTCGTACATGCATACGGAGTCACCTAGTGCAG”, the binding signal falls from 51000 fluorescence intensity (a.u.) to 3470 fluorescence intensity (a.u.).

Compared with “CGATATACGTACACATGTGACATGACGTAATTTTACATCCCGGAGTCACCTAGTGCAG”, “CATTTTCCAGGCCAAGCCAGCTCACATCACCAGAGCAACACGGAGTCACCTAGTGCAG” is lower in binding signal: 4320 fluorescence intensity (a.u.) for the first, 3720 fluorescence intensity (a.u.) for the second.

Compared with “CCCTACGTGCACACATCCAGCTCCATTATATAGCCATTTTCGGAGTCACCTAGTGCAG”, “TTACGATATAGTGTGCCAATTGGCACACCTACATTTTAGTCGGAGTCACCTAGTGCAG” is lower in binding signal: 54800 fluorescence intensity (a.u.) for the first, 45700 fluorescence intensity (a.u.) for the second.

First: TGACCTAGCTAGCTACCTTTTCCCTCTTCCATCACATATACGGAGTCACCTAGTGCAG
Second: CAGTTCCCAGCTGGACCTCCGACCTCCTACCTCCTCACCTCGGAGTCACCTAGTGCAG
The binding signal of the first is higher: 3800 fluorescence intensity (a.u.) for the first, 3340 fluorescence intensity (a.u.) for the second.

First: AATGTTTGGGTTCGAATTTAGTGGGTGGGTTTGGAGTTTGCGGAGTCACCTAGTGCAG
Second: TCCGCGGCCCCGCTGGCCCACACGCATGCGTCCAAACAGCCGGAGTCACCTAGTGCAG
The binding signal of the first is higher: 4670 fluorescence intensity (a.u.) for the first, 3940 fluorescence intensity (a.u.) for the second.

Compared with “CAAATAGAACATAGCCATACGAAATGACTCACTAACCTCTCGGAGTCACCTAGTGCAG”, “TCACCGGTCTCATCCCCGTCATATGCATCCTTATCTCCAACGGAGTCACCTAGTGCAG” is lower in binding signal: 4910 fluorescence intensity (a.u.) for the first, 4020 fluorescence intensity (a.u.) for the second.

First: TGACCTACTTGCACTTATAATTTATAGTATTATGATGTGTCGGAGTCACCTAGTGCAG
Second: TCCAAGCCGTCCACTCCCCTCCGATCCAACGGTCCAAACCCGGAGTCACCTAGTGCAG
The binding signal of the first is lower: 3290 fluorescence intensity (a.u.) for the first, 21800 fluorescence intensity (a.u.) for the second.

Going from “ATGCACACACATACAACGAAAACCAGAGATCAACAGGTGCCGGAGTCACCTAGTGCAG” to “AGATCACACACAACACGCACATCACGAACCGGACCAAACCCGGAGTCACCTAGTGCAG”, the binding signal falls from 45100 fluorescence intensity (a.u.) to 3660 fluorescence intensity (a.u.).

For “CACACCTGACACAACACTTACACATCATACCAGAAGAAAACGGAGTCACCTAGTGCAG”, the binding signal was 3210 fluorescence intensity (a.u.).
